From PubChem
IL-1B inflam inh – inhibitors of inflammasome signaling (IL-1 beta secretion); THP-1 LPS/ATP IL-1B secretion, AlphaLISA, 16 h; hits give low values; activity change, % at 57.5 µM; 4.7% of 360,000 active; AID 743279; in the data active means activity change below about -50%; inconclusive means mostly about -30% to -49%
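Secreted IL-1B measured by AlphaLISA bead assay after 16 h compound exposure of THP-1 cells; compounds (final up to 57.5 uM) added 1 h before LPS (250 ng/mL) and ATP (1.25 mM) stimulation; lower signal means less secretion.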
HT1080NT lethal – kills 2HG-producing HT-1080-NT fibrosarcoma cells; AID 686970; 1.6% of 360,000 active; Potency, µM (doses to about 46.1 µM), actives largely listed as cytotoxic; HT-1080-NT fibrosarcoma viability, CellTiter-Glo ATP luminescence, 48 h;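 further: NT is the 2HG producing partner of a matched IDH1 knockdown line; nearly all actives have a fitted effect of over 55% in size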
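Compounds were tested in concentration-response format on HT-1080-NT cells for 48 hours at 37 degrees C. Cell viability came from CellTiter-Glo luminescence; curves were classified by r2, response magnitude and activity.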
TDP1 cell noCPT – qHTS for Inhibitors of human tyrosyl-DNA phosphodiesterase 1 (TDP1): qHTS in cells in absence of CPT. DT40 Tdp1-/- hTDP1 cells, no CPT, ATP luminescence, 48 h. Potency, µM (titrated, usually from 46.2 µM), most hits filed as inhibitors. 15% of 420,000 active; further: nearly all actives have a fitted effect of over 55% in size
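Stably hTDP1-transfected Tdp1-null chicken DT40 cells were treated with library compounds minus camptothecin and grown for at least 48 hr at 37 °C, after which cellular ATP was quantified by luminescence.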
HT1080 IDH1KD tx – HT-1080 IDH1 knockdown cell toxicity (counter line); HT-1080 IDH1 knockdown viability, ATP luminescence, 48 h; Potency, µM (series often up to 46.1 µM), most hits filed as cytotoxic; 2% of 360,000 active
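Cytotoxicity counter-line: IDH1KD HT-1080, 48 h, CellTiter-Glo. Curves classed by r2, magnitude and activity.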
TDP1 cell CPT – growth inhibition of DT40 Tdp1-/-;hTDP1 cells with camptothecin (screen for TDP1 inhibitors). 12% of 420,000 active. chicken DT40 Tdp1-/-;hTDP1 cells + 20 nM CPT, ATP luminescence, 48 h. Potency, µM (titrated, usually from 46.2 µM), actives largely listed as inhibitors. AID 686979; further: nearly all actives have a fitted effect of over 55% in size
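Cell growth measured by CellTiter-Glo luminescence after a minimum 48 h, 37 C compound exposure with 20 nM CPT in Tdp1-knockout DT40 cells stably expressing hTDP1, seeded 400/well; qHTS titration format.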
Numbers stand for hits; [ ] = remark or other dose. In the library only some 19% were active in any assay of this set; here they are far more common. Unless noted, the call rests on the fitted dose curve; in most records, active means well fitted curve in the direction sought with a large enough effect; inconclusive means small, poorly fitted or top-dose-only effect, or another doubt; inactive means no such curve, though single readings can be large; an effect the other way counts as inactive or inconclusive.

How did O=C(C1=C[C@H](c2csc3ccccc23)C[C@H](OCCCCO)O1)N1CCN(Cc2ccc3c(c2)OCO3)CC1 do in these assays?
IL-1B inflam inh: -54; HT1080NT lethal: inactive; TDP1 cell noCPT: inconclusive; HT1080 IDH1KD tx: inconclusive; TDP1 cell CPT: inconclusive

What do the screens show for `CCCCNC(=O)c1cn(CC)c2ccc(S(=O)(=O)N3CCCC3)cc2c1=O`?
IL-1B inflam inh: inactive; HT1080NT lethal: inactive; TDP1 cell noCPT: inactive; HT1080 IDH1KD tx: inactive; TDP1 cell CPT: inactive

How did O=C(CSc1nc2cc([N+](=O)[O-])ccc2n1-c1ccccc1)NCc1ccc2c(c1)OCO2 do in these assays?
IL-1B inflam inh: inactive; HT1080NT lethal: inactive; TDP1 cell noCPT: 23.1µM; HT1080 IDH1KD tx: inactive; TDP1 cell CPT: 14.6µM

What do the screens show for `FC(F)(F)c1ccc(/C=N/N2CCN(Cc3ccccc3)CC2)cc1`?
IL-1B inflam inh: -59.6; HT1080NT lethal: inactive; TDP1 cell noCPT: inactive; HT1080 IDH1KD tx: inactive; TDP1 cell CPT: inactive

How did COC(=O)C1OC(OC2CC[C@]3(C)C(CC[C@@]4(C)[C@@H]3CC=C3[C@@H]5CC(C)(C)CC[C@]5(C(=O)OC5OC(CO)C(O)C(O)C5O)CC[C@]34C)C2(C)C)C(O)C(O)C1O[C@H]1OCC(O)C(O)C1O (some centres undefined) do in these assays?
IL-1B inflam inh: -56; HT1080NT lethal: inconclusive; TDP1 cell noCPT: inactive; HT1080 IDH1KD tx: inconclusive; TDP1 cell CPT: inconclusive

How did CC(Nc1nc(-c2ccccc2)nc2ccccc12)c1ccccc1 (centres undefined) do in these assays?
IL-1B inflam inh: inactive; HT1080NT lethal: inconclusive; TDP1 cell noCPT: inconclusive; HT1080 IDH1KD tx: inactive; TDP1 cell CPT: inconclusive

What do the screens show for `Cc1cc(C)c(C(=O)C(C)OC(=O)Cc2n[nH]c(=O)c3ccccc23)cc1C` (centres undefined)?
IL-1B inflam inh: inactive; HT1080NT lethal: inactive; TDP1 cell noCPT: inconclusive; HT1080 IDH1KD tx: inactive; TDP1 cell CPT: inactive

What do the screens show for `CCCCOc1ccccc1C(=O)NNC(=S)NC(=O)c1ccccc1[N+](=O)[O-]`?
IL-1B inflam inh: inactive; HT1080NT lethal: inconclusive; TDP1 cell noCPT: 18µM; HT1080 IDH1KD tx: inconclusive; TDP1 cell CPT: 26µM

How did COc1cccc(/C=C2/Sc3ccc(C(=O)NCCN4CCCCCC4)cc3NC2=O)c1 do in these assays?
IL-1B inflam inh: inactive; HT1080NT lethal: inconclusive; TDP1 cell noCPT: inconclusive; HT1080 IDH1KD tx: inactive; TDP1 cell CPT: inconclusive

What do the screens show for `CC(C)C1C(=O)N(Cc2cn(CCC3OCCCO3)nn2)CCS(=O)(=O)N1Cc1ccc(-c2ccc(Cl)cc2)cc1` (centres undefined)?
IL-1B inflam inh: inactive; HT1080NT lethal: inactive; TDP1 cell noCPT: 23µM; HT1080 IDH1KD tx: inactive; TDP1 cell CPT: inconclusive

What do the screens show for `CCOc1ccc(C(=O)NCC(c2ccc(Cl)cc2)N2CCCCC2)cc1` (centres undefined)?
TDP1 cell noCPT: 9.2µM; TDP1 cell CPT: 7.31µM

What do the screens show for `CCOC(=O)c1c(C)c(C(=O)N2CCN(c3ccc(F)cc3)CC2)c(C)n1C`?
IL-1B inflam inh: inactive; HT1080NT lethal: inactive; TDP1 cell noCPT: inconclusive; HT1080 IDH1KD tx: inactive; TDP1 cell CPT: inconclusive

What do the screens show for `CC(C)OCCCNC(=O)C1CC(=O)N(CCc2ccccc2)C1` (centres undefined)?
IL-1B inflam inh: inactive; HT1080NT lethal: inactive; TDP1 cell noCPT: inactive; HT1080 IDH1KD tx: inactive; TDP1 cell CPT: inactive

Results for Cc1cc(C)c(NC(=O)Cn2nnc(C(=O)NCc3ccc4c(c3)OCO4)c2N)c(C)c1 ?
IL-1B inflam inh: inactive; HT1080NT lethal: inactive; TDP1 cell noCPT: inactive; HT1080 IDH1KD tx: inactive; TDP1 cell CPT: inactive

Results for CCOC(=O)c1c(NC(=O)CSc2ncccn2)sc2c1CC(C)(C)NC2(C)C ?
IL-1B inflam inh: -57.5; HT1080NT lethal: inactive; TDP1 cell noCPT: inactive; HT1080 IDH1KD tx: inactive; TDP1 cell CPT: inactive

What do the screens show for `CCNC(=S)NNC(=O)c1ccccc1OC(F)F`?
IL-1B inflam inh: inactive; HT1080NT lethal: inactive; TDP1 cell noCPT: inactive; HT1080 IDH1KD tx: inactive; TDP1 cell CPT: inactive

Results for O=S(=O)(c1ccc(NC(=S)NCCC(c2ccccc2)c2ccccc2)cc1)N1CCOCC1 ?
IL-1B inflam inh: inactive; HT1080NT lethal: inactive; TDP1 cell noCPT: 23µM; HT1080 IDH1KD tx: inconclusive; TDP1 cell CPT: 21µM

How did CN(C1CCCCC1)S(=O)(=O)c1ccc2c(c1)c(=O)c(C(=O)NCCc1ccccc1)cn2C do in these assays?
TDP1 cell noCPT: inconclusive; TDP1 cell CPT: inactive

What do the screens show for `CC(=NNC(=S)N1CCCCC1)c1ccccn1`?
IL-1B inflam inh: -73.7; HT1080NT lethal: inactive; TDP1 cell noCPT: 0.0082µM; HT1080 IDH1KD tx: inconclusive; TDP1 cell CPT: 0.0259µM

Results for O=C(Nc1nc2c(F)cc(F)cc2s1)C1CC1 ?
IL-1B inflam inh: inactive; HT1080NT lethal: inactive; TDP1 cell noCPT: inconclusive; HT1080 IDH1KD tx: inactive; TDP1 cell CPT: inactive

What do the screens show for `COc1cccc(N/C(N)=N/c2nc(C(F)(F)F)cc(=O)[nH]2)c1`?
IL-1B inflam inh: inactive; HT1080NT lethal: inactive; TDP1 cell noCPT: inconclusive; HT1080 IDH1KD tx: inactive; TDP1 cell CPT: 10µM

What do the screens show for `CSc1ncnc2c1ncn2CCCN1CCN(c2ccccn2)CC1`?
IL-1B inflam inh: inactive; HT1080NT lethal: inactive; TDP1 cell noCPT: 16µM; HT1080 IDH1KD tx: inactive; TDP1 cell CPT: inconclusive

How did CC(NC(=O)CCSc1nc(-c2ccc3c(c2)OCO3)cc(C(F)(F)F)n1)c1ccccc1 (centres undefined) do in these assays?
IL-1B inflam inh: inactive; HT1080NT lethal: inactive; TDP1 cell noCPT: inconclusive; HT1080 IDH1KD tx: inactive; TDP1 cell CPT: 23.1µM

Results for COc1ccccc1-c1nnc(NC(=O)c2ccc(S(=O)(=O)N(C)C)cc2)o1 ?
IL-1B inflam inh: inactive; HT1080NT lethal: inactive; TDP1 cell noCPT: 23µM; HT1080 IDH1KD tx: inconclusive; TDP1 cell CPT: inconclusive

Results for CCn1c2ccccc2c2cc(CN3CCN(Cc4ccc(Br)cc4)CC3)ccc21 ?
TDP1 cell noCPT: 15µM; TDP1 cell CPT: 18µM

How did CNC(=O)c1csc(-c2ccc(C)cc2)n1 do in these assays?
IL-1B inflam inh: inactive; HT1080NT lethal: inactive; TDP1 cell noCPT: inactive; HT1080 IDH1KD tx: inactive; TDP1 cell CPT: inactive

Results for COc1ccc2oc(C(=O)Nc3cccc(S(=O)(=O)N4CCOCC4)c3)c(C)c2c1 ?
IL-1B inflam inh: inactive; HT1080NT lethal: inactive; TDP1 cell noCPT: inconclusive; HT1080 IDH1KD tx: inactive; TDP1 cell CPT: inconclusive

What do the screens show for `COc1ccc(O)c(C(=O)c2coc(=N)c(C(=O)Nc3ccc(SC(F)F)cc3)c2)c1`?
IL-1B inflam inh: -54; HT1080NT lethal: inactive; TDP1 cell noCPT: 18µM; HT1080 IDH1KD tx: inactive; TDP1 cell CPT: inconclusive

How did Cc1cc(F)ccc1NC(=O)c1c(C)oc2c1C1=NCCN1C=N2 do in these assays?
TDP1 cell noCPT: inactive; TDP1 cell CPT: inactive

What do the screens show for `CN(Cc1ccc(Cl)cc1)C(C(=O)NC1CCCCC1)c1ccnc2ccccc12` (centres undefined)?
IL-1B inflam inh: inactive; HT1080NT lethal: inconclusive; TDP1 cell noCPT: inconclusive; HT1080 IDH1KD tx: inconclusive; TDP1 cell CPT: inconclusive

What do the screens show for `CCc1ccc(C(=O)c2cn(CC(=O)NC3CCCCC3)c3nc(C)ccc3c2=O)cc1`?
TDP1 cell noCPT: inactive; TDP1 cell CPT: inactive

What do the screens show for `Fc1ccc(N2CCN(c3ncnc4c3nnn4Cc3ccccc3Cl)CC2)cc1`?
IL-1B inflam inh: inactive; HT1080NT lethal: inactive; TDP1 cell noCPT: 14.6µM; HT1080 IDH1KD tx: inactive; TDP1 cell CPT: inconclusive

What do the screens show for `CS(=O)(=O)N1CCN(c2ccccc2NC(=S)NC(=O)c2ccco2)CC1`?
IL-1B inflam inh: inactive; HT1080NT lethal: inactive; TDP1 cell noCPT: inconclusive; HT1080 IDH1KD tx: inactive; TDP1 cell CPT: inconclusive

What do the screens show for `C=CCn1c(Cc2cccs2)nnc1SCC(=O)c1cccc(Br)c1`?
IL-1B inflam inh: inconclusive; HT1080NT lethal: inactive; TDP1 cell noCPT: inconclusive; HT1080 IDH1KD tx: inactive; TDP1 cell CPT: inconclusive
